Laboratory results from PubChem BioAssay AID1259421 (Broad Institute, 2018).
Values joined by “and” are separate entries in the source; they are usually repeats but may differ in a detail not shown here. Equal values may be shown once. Hit rate of the full screen: of about 6,400 compounds, about 610 (9.5%) were called active. Cut-off read from the data, not from the text of the source: active = activity change below about -70%; inconclusive = no clear call, values can overlap the other calls; inactive = above that. Shown is part of a subset that was picked to be rich in actives. Where a structure was tested more than once in an assay, its records may differ in their call.

Assay: T. gondii ME49Luc in HeLa cells, luciferase assay, 72 h, no IFN-y (AID 1259421)
Settings: stronger effect = lower value, concentration not given here

Row | Compound | activity change, negative = inhibition
1 | O=c1[nH]c(=O)n([C@H]2CCCO2)cc1F | -87.1% (active) and -73.6% (active)
2 | O=C(Nc1ccccc1)c1ccccc1O | 110% (inactive) and 0.394% (inactive)
3 | C[C@@H](NCCc1ccc(O)cc1)[C@@H](O)c1ccc(O)cc1 | 24.4% (inactive)
4 | CC(=O)O[C@]1(C(C)=O)CCC2C3C=C(C)C4=CC(=O)CC[C@]4(C)C3CC[C@@]21C (some centres undefined) | 9.66% (inactive)
5 | O=C(Oc1cccc2cccnc12)c1ccccc1 | 9.16% (inactive) and -0.158% (inactive)
6 | COc1cc2ncnc(Nc3cccc(Cl)c3)c2cc1OC | -46.3% (inactive)
7 | CC(=O)NCCc1c(Cc2ccccc2)[nH]c2ccccc12 | -2.39% (inactive)
8 | CCC(=O)OCC(=O)C1(OC(=O)CC)[C@H](C)C[C@H]2C3[C@H](Cl)CC4=CC(=O)C=C[C@]4(C)[C@H]3[C@@H](O)C[C@@]21C (some centres undefined) | 11.6% (inactive)
9 | C[C@H](Oc1cc(-c2cnn(C3CCNCC3)c2)cnc1N)c1c(Cl)ccc(F)c1Cl | -84.6% (active) and 9.96% (inactive)
10 | C(=N\NC1=NCCN1)/c1c2ccccc2c(/C=N/NC2=NCCN2)c2ccccc12 | -58.3% (inactive)
11 | O=C(NCc1cccc(O)c1)Nc1nc(-c2ccncc2)cs1 | -70.8% (active)
12 | CN(CCc1ccc(Cl)c(Cl)c1)CCN1CCCC1 | 14.6% (inactive)
13 | CC1(COc2ccc(CC3SC(=O)NC3=O)cc2)CCCCC1 (centres undefined) | 54.6% (inactive) and 38.2% (inactive)
14 | COC(=O)[C@H]1[C@H]2C[C@@H]3c4[nH]c5ccccc5c4CCN3C[C@H]2C[C@@H](OC(=O)c2cc(OC)c(OC)c(OC)c2)[C@@H]1OC | -2.54% (inactive)
15 | Cc1cccn2c(=O)c(-c3nn[nH]n3)cnc12 | 0.433% (inactive)
16 | CCCCCC/C=C/C=C\CCCCCCCC(=O)O | 9.04% (inactive)
17 | COc1cc(N2CCC(N)CC2)ccc1Nc1ncc(Cl)c(-c2c[nH]c3ccccc23)n1 | -81% (active)
18 | CO[C@H]1C=CO[C@@]2(C)Oc3c(C)c(O)c4c(O)c(c5c(nc6cc(C)ccn65)c4c3C2=O)NC(=O)/C(C)=C\C=C/[C@H](C)[C@H](O)[C@@H](C)C(O)[C@@H](C)[C@H](OC(C)=O)[C@@H]1C (some centres undefined) | 2.45% (inactive)
19 | CC(=O)[C@@]12O[C@](C)(c3ccccc3)O[C@@H]1CC1C3CCC4=CC(=O)CC[C@]4(C)C3CC[C@@]12C (some centres undefined) | -11.3% (inactive)
20 | C=C1CCC2C(CC2(C)C)C(=O)CCC1O (centres undefined) | 4.7% (inactive)
21 | COc1ccc(CNC(=O)c2cc(-c3cncc(C)c3)ncc2-c2nccs2)nc1OC | 3.2% (inactive)
22 | O=c1c2ccccc2nc2n1CCc1c-2[nH]c2ccccc12 | 249% (inactive)
23 | C[C@@H](NC(=O)/C(C#N)=C\c1ccc(O)c(O)c1)c1ccccc1 | -3.05% (inactive)
24 | Cc1ccc2c(Cl)cc(Cl)c(O)c2n1 | -84% (active)
25 | CC(C)(Oc1ccc(Cl)cc1)C(=O)N1CSCC1C(=O)O (centres undefined) | 19% (inactive)

Row | Compound | activity change, negative = inhibition
26 | COc1ccccc1N1CCN(CC2CN3C(=O)N(C)c4ccccc4C3=N2)CC1 (centres undefined) | 1.95% (inactive)
27 | COc1c(O)cccc1O | 9.75% (inactive)
28 | Nc1c2ccccc2nc2ccccc12 | -47.3% (inactive) and -70.8% (active) and 3.45% (inactive)
29 | Cc1nc2ccc(CN(C)c3ccc(C(=O)N[C@@H](CCC(=O)O)C(=O)O)s3)cc2c(=O)[nH]1 | -4.51% (inactive)
30 | CCS(=O)(=O)N(C)C1c2cc(C#N)ccc2OC(C)(C)C1O (centres undefined) | -6.08% (inactive)
31 | COc1cccc2c1C(=O)c1c(O)c3c(c(O)c1C2=O)CC(O)(C(=O)CO)CC3OC1CC(N)C(O)C(C)O1 (centres undefined) | -89.5% (active)
32 | CS(=O)(=O)Nc1ccc2oc3c(OC(F)F)ccc(C(=O)Nc4c(Cl)cncc4Cl)c3c2c1 | 27.8% (inactive)
33 | Nc1c[n+](N2CCOCC2)no1 | 18.8% (inactive)
34 | S=c1ccss1 | 1.03% (inactive)
35 | CN1Cc2c(C(=O)OC(C)(C)C)ncn2-c2ccsc2C1=O | 4.12% (inactive) and 13% (inactive)
36 | C=C1C2CC[C@@]3(C)[C@H](c4ccoc4)OC(=O)C[C@]13O[C@H]1CC(=O)C(C)(C)[C@H](C(O)C(=O)OC)[C@@]21C (some centres undefined) | -2.51% (inactive)
37 | CC(=O)Nc1ccc(C(=O)O)cc1 | 5.72% (inactive)
38 | N#CC(Cc1ccc(O)cc1)c1ccc(O)cc1 (centres undefined) | 6.16% (inactive) and 5.25% (inactive)
39 | O/N=C/c1ccc(-c2ccc(O)c(F)c2)c(Cl)c1O | -85.3% (active)
40 | C1=C/COCc2cc(ccc2OCCN2CCCC2)Nc2nccc(n2)-c2cccc(c2)COC/1 | -80.3% (active)
41 | O=C(O)c1ccc2c3c1cccc3c(=O)n1c3ccccc3nc21 | 9.96% (inactive)
42 | CC(C)C[C@H](NC(=O)[C@H](CCc1ccccc1)NC(=O)CN1CCOCC1)C(=O)N[C@@H](Cc1ccccc1)C(=O)N[C@@H](CC(C)C)C(=O)[C@@]1(C)CO1 | -76.7% (active)
43 | O=C(Cc1ccccc1)NO | -1.4% (inactive)
44 | COc1cccc(Nc2c(C(N)=O)cnc3c(C)cc(S(=O)(=O)c4cccc(C(=O)N(C)C)c4)cc23)c1 | -9.54% (inactive)
45 | COc1cc2oc3cc(OC)c(OC)c(CC=C(C)C)c3c(=O)c2c(O)c1CC=C(C)C | 7.82% (inactive)
46 | O=C1c2ccccc2CCC1CNCCc1ccc(O)cc1 (centres undefined) | 9.23% (inactive)
47 | O=C(Nc1cccc(Cl)c1)c1ccccn1 | 154% (inactive)
48 | CCCCCCCC/C=C/C(=O)O | 1.14% (inactive)
49 | C[C@@H]1CN(CCCn2c3ccccc3c3ccccc32)C[C@H](C)N1 | 18.2% (inactive)
50 | CNCC(=O)O | -1.68% (inactive)

Row | Compound | activity change, negative = inhibition
51 | Nc1nccc(Oc2ccc(NC(=O)c3c[nH]cc(-c4ccc(F)cc4)c3=O)cc2F)c1Cl | -76.8% (active)
52 | C[C@@H]1COC(Nc2ccc3ncnc(Nc4ccc(OCc5nccs5)c(Cl)c4)c3c2)=N1 | -65.9% (inactive)
53 | CO[C@H]1C=CO[C@@]2(C)Oc3c(C)c(O)c4c(O)c(c(/C=N/N5CCN(C)CC5)c(O)c4c3C2=O)NC(=O)/C(C)=C\C=C/C(C)[C@H](O)[C@@H](C)[C@@H](O)[C@@H](C)[C@@H](OC(C)=O)[C@@H]1C (some centres undefined) | -14.4% (inactive) and 12.2% (inactive)
54 | Ac-PHSCN-NH2 | 12.4% (inactive)
55 | Cc1ccc2c(c1)C(=O)C1(O)CCN(c3ccccc3)C1=N2 (centres undefined) | 12.8% (inactive)
56 | COc1c2c(cc3occ(-c4ccc5c(c4)OCO5)c(=O)c13)OC(C)(C)C=C2 | -31.2% (inactive)
57 | CC(C)(C)c1ccc(C(O)CCCN2CCC(C(O)(c3ccccc3)c3ccccc3)CC2)cc1 (centres undefined) | -86.1% (active) and 8% (inactive)
58 | O=C(O)c1cc(=O)c2ccccc2o1 | 5.57% (inactive) and 14.8% (inactive)
59 | FC(F)(F)c1ccc(/C=C/c2nc(COc3ccc(CCCCn4ccnn4)cc3)co2)cc1 | -18% (inactive)
60 | COCC(=O)O[C@]1(CCN(C)CCCc2nc3ccccc3[nH]2)CCc2cc(F)ccc2[C@@H]1C(C)C | -74.4% (active) and -72.6% (active)
61 | CCN(CC)CCOCCOC(=O)C(CC)(CC)c1ccccc1 | 22.3% (inactive)
62 | CC1COC2(CCN(c3nc(=O)c4cc(C(F)(F)F)cc([N+](=O)[O-])c4s3)CC2)O1 (centres undefined) | 301% (inactive)
63 | COC(=O)C1=C(C)NC(C)=C(C(=O)NCCCN2CCC(c3ccccc3)(c3ccccc3)CC2)C1c1ccc([N+](=O)[O-])cc1 (centres undefined) | -48.9% (inactive)
64 | C=C1/C(=C\C=C2/CCC[C@]3(C)[C@@H]([C@H](C)CCCC(C)(C)O)CC[C@@H]23)C[C@@H](O)C[C@@H]1O | -69.8% (inactive) and 11.1% (inactive)
65 | CC1(C)CC[C@]2(C(=O)O)CC[C@]3(C)C(=CCC4[C@@]5(C)CC[C@@H](O)C(C)(C)C5CC[C@]43C)C2C1 (some centres undefined) | 10.1% (inactive)
66 | CCCCC#Cc1nc(NC)c2ncn(C3OC(CO)C(O)C3O)c2n1 (centres undefined) | -3.28% (inactive)
67 | CN(C)CCCO[C@H]1[C@@H](C(O)CO)OC2OC(C)(C)O[C@@H]21 (some centres undefined) | 4.68% (inactive)
68 | CNC1CCCN(c2c(F)cc3c(=O)c(C(=O)O)cn(C4CC4)c3c2OC)C1 (centres undefined) | 0.884% (inactive)
69 | COc1ccc2oc3ccccc3c(=O)c2c1 | 118% (inactive)
70 | N[C@H](Cc1cc(I)c(Oc2ccc(O)c(I)c2)c(I)c1)C(=O)O | 2.18% (inactive) and -1.07% (inactive)
71 | CC#C[C@]1(O)CC[C@H]2[C@@H]3CCC4=CC(=O)CCC4=C3[C@@H](c3ccc(N(C)C)cc3)C[C@@]21C | -77.6% (active) and 19.9% (inactive)
72 | CCN(CC)CCOc1ccc(/C(=C(\Cl)c2ccccc2)c2ccccc2)cc1 | -69.8% (inactive) and -52.9% (inactive)
73 | CCCCC1C(=O)N(c2ccccc2)N(c2ccccc2)C1=O | 10.6% (inactive) and 30.2% (inactive) and 17.8% (inactive)
74 | COC(=O)C(CCCN=C(N)N)NC(=O)CCCc1c(-c2ccccc2)[nH]c2c(F)cc(F)cc12 (centres undefined) | 11.7% (inactive)
